Screening data (PubChem)
TWEAK-Fn14 inh = TWEAK-Fn14 signaling inhibition. TWEAK-stimulated Fn14 reporter cells, luciferase luminescence, 8 h. inhibition, % at 10 µM. 360,000 compounds, 2% hits. AID 1159606; in the data active = inhibition above about 50%
HIF-2a block = inhibitors of HIF-2a. 786-0 RCC cells HIF-2a reporter, luciferase luminescence, overnight. inhibition, % at 18.8 µM. 360,000 compounds, 0.72% hits. AID 624352;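 active = inhibition of the luminescence signal of 40% or more relative to plate controls, in a single-dose primary screen at 18.75 µM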
TROY signal inh = TROY signaling inhibition; Q293 LMP1-TROYcd NF-kB luciferase reporter, 4 h; inhibition, % at 10 µM; 360,000 compounds, 0.98% hits; AID 1347056;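 active = compounds whose plate-normalised and pattern-corrected inhibition of the luciferase reporter signal at the single screening dose is 50% or more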
KKLEB cytotox = counter-screen for CF NF-kB inhibitors: cytotoxicity; KKLEB CF airway cells viability, ATPlite luminescence, overnight; active compounds read low; cells stimulated with P. aeruginosa culture filtrate; activity change (cytotoxicity), % at 5 µM; 360,000 compounds, 0.36% hits;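 active = corrected activity change at or below -50% at 5 µM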
CF NFkB block = inhibitors of cystic fibrosis induced NF-kB. KKLEB NF-kB-GFP reporter, PAF-induced, GFP fluorescence overnight. inhibition, % at 5 µM. 360,000 compounds, 0.86% hits. AID 588850;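 active = at least 50% inhibition at 5 µM, scaled per plate between neutral and stimulator controls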;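 also: PAF is a Pseudomonas aeruginosa culture filtrate used as stimulus; plate controls were PAF-stimulated DMSO wells for no effect and unstimulated DMSO wells for full effect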
Peg3 promoter = inhibitors of Peg3 promoter; HeLa PEG-Prom luciferase reporter, luminescence, overnight; inhibition, % at 20 µM; 360,000 compounds, 1.7% hits;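 active = inhibition of at least 50% at 20 µM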
Active calls of the source: *; . = not tested or not shown; ! = not active in a repeat. An excerpt weighted towards active compounds, which were near 4% of everything screened.

SMILES | TWEAK-Fn14 inh | HIF-2a block | TROY signal inh | KKLEB cytotox | CF NFkB block | Peg3 promoter
CC[C@H](C)C(C(=O)N1CCN(C(=O)OC(C)(C)C)CC1)n1cc(C(CO)NC(=O)OC(C)(C)C)nn1 (some centres undefined) | 4 | 16 | 2 | -3 | 18 | 2
O=C(CCc1nc2ccccc2c(=O)[nH]1)OCC(=O)c1ccc(C2CCCCC2)cc1 | -4 | -5 | -31 | -10 | -28 | 2
CCN1/C(=C2\SC(=S)N(Cc3ccccc3)C2=O)Sc2ccccc21 | -1 | 18 | 11 | 2 | -4 | 1
CCN1CCN(Cc2ccc(NC(=O)c3ccc(C)c(/C=C/c4cnc(Nc5cc(N6CCNCC6)nc(C)n5)cn4)c3)cc2C(F)(F)F)CC1 | -64 | 1 | -17 | -8 | 76*! | 96*
COC(=O)c1cn(C(=O)/C=C/c2ccc(OC)c(OC)c2)c2ccccc12 | 38 | -86 | 17 | -16 | 12 | 82*
O=C(CCCNC(=O)c1ccc(Cl)cc1)Nc1nccs1 | -14 | 5 | 16 | -8 | 26 | 7
COc1ccc(NC(=O)C2CCCN2S(=O)(=O)c2ccc(Cl)cc2)cc1 (centres undefined) | 77* | 10 | -4 | 7 | -13 | 8
CC1=NN(C(N)=S)C(=O)C1N=Nc1cccc(C(=O)O)c1 (centres undefined) | 6 | 46* | 3 | 4 | 0 | 28
CC(C)(C)OC(=O)Nc1ccc([C@H](NC(=O)OC(C)(C)C)C(=O)OC(C)(C)C)cc1 | 3 | 4 | -14 | -8 | 7 | 6
COCCc1nc2ccc(C(=O)N(C)Cc3cccc(-n4nc(C)cc4C)c3)cc2o1 | -2 | -8 | 60* | 8 | -64 | 0
COCCn1c(-c2ccc(OC)cc2)cnc1SCC(=O)Nc1cc(C)on1 | 7 | 11 | 22 | -2 | 2 | 8
NC(Cc1ccc(Cl)cc1)c1csc(NC(=O)Nc2ccccc2)n1 (centres undefined) | -14 | -19 | 18 | -28 | 33 | 101*
CN(N=O)c1ccc(C=C2C=Cc3ccccc32)cc1 | 22 | -282 | 1 | -17 | -7 | -360
NC(CCc1ccccc1)c1csc(Nc2ccc(C(=O)c3ccccc3)cc2)n1 (centres undefined) | -17 | -10 | 12 | -11 | 25 | 88*
CCCCCCCCCCOC(=O)Cn1c(COc2ccccc2OC)[n+](C)c2ccccc21 | 67* | 42* | 61* | -54* | 51* | 106*
COc1ccc(CCC(=O)N2CCN(S(=O)(=O)c3ccc4ccccc4c3)CC2)cc1 | 2 | 15 | 0 | 0 | -1 | 13
CC1=C(C(=O)Nc2ccccc2)C(c2ccco2)C(C#N)=C(SCC(=O)Nc2cccc(C)c2C)N1 (centres undefined) | 32 | 9 | -8 | -19 | -6 | 39
CN(C)CC/C=C1\c2ccccc2COc2ccccc21 | 7 | -10 | 6 | -56* | -11 | -29
Cc1cc(OCC(=O)Nc2ccncc2)ccc1Br | 88* | -45 | . | -11 | -5 | -33
CCS(=O)(=O)c1ccc(C=NNc2nc3ccccc3o2)cc1 | -1 | -232 | -55 | -2 | -8 | -322
c1cncc(Cc2cc3ccccc3[nH]2)c1 | 12 | 13 | -17 | 9 | -17 | -39
Cc1ccc(/C=C/C(=O)c2cc(Br)ccc2OC(=O)c2ccco2)cc1 | -74 | -69 | -28 | -4 | -18 | 0
CC(/C=N/n1c(-c2cccnc2)n[nH]c1=S)=C\c1ccccc1 | 6 | -7 | 19 | 14 | 12 | 8
Cc1cccc(C)c1NC(=O)COC(=O)[C@@H]1CCCN1C(=O)c1cccs1 | 3 | 5 | -8 | -13 | 0 | -1
CCOC(=O)N(C)C[C@H]1OCc2cn(nn2)CCCC(=O)N([C@H](C)CO)C[C@@H]1C | 10 | 10 | 3 | -4 | 14 | -8
CCOC(=O)c1sc(NC(=O)Nc2ccccc2Cl)cc1C | 70* | -233 | 69* | -7 | -1 | -185
Cc1ccc(S(=O)(=O)C=CS(=O)(=O)c2ccc(C)cc2)cc1 | 4 | 52* | 3 | -37 | 96* | 95*
O=C(NCc1nc2ccccc2[nH]1)C1=C[C@H](c2csc3ccccc23)C[C@H](OCc2ccc(CO)cc2)O1 | 55* | 30 | 22 | 0 | -16 | 39
Cc1nc2nc(C)c(CCC(=O)O)c(C)n2n1 | -19 | -4 | -10 | 2 | -5 | 11
